# rCAG RNA binder = binders of r(CAG) RNA repeats, primary screen, biochemical, fluorescence | r(CAG) RNA repeat, TO-PRO-1 dye displacement fluorescence | inhibition, % at 3 µM | hit rate 1.3% among 370,000;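 active = inhibition above the plate cutoff, the mean of all test compounds on that plate plus 3 SD, cut at about 35% in these data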;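 note: 0% = DMSO alone and 100% = 100 µM mitoxantrone as full dye displacement; higher means more dye released from RNA so lower well fluorescence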
# LEDGF integ inh = blockers of LEDGF/p75-dependent integrase strand transfer – biochemical, TR-FRET, high throughput, primary screen; HIV-1 integrase (with human LEDGF/p75); TR-FRET IN-LEDGF/p75 DNA integration, Eu/Cy5; inhibition, % at 3.7 µM; hit rate 0.64% among 370,000; AID 743269, 2014;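 active = inhibition above the screen-wide mean plus 3 SD, cut at about 13% in these data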;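 note: signal is the Cy5 over europium emission ratio at 671 and 618 nm; 0% = plate median of compound wells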
# ABHD5-PLIN5 inh = ABHD5-PLIN5 interaction inhibitors, primary screen, cell lysate, split luciferase complementation, luminescence | Split G. princeps luciferase complementation, 4 h | inhibition, % at 4 µM | hit rate 0.78% among 360,000 | AID 602281, 2012;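 active = inhibition above the mean inhibition across every tested compound plus 3 SD, cut at about 22% in these data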;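 note: 0% = DMSO only wells and the 100% control is not disclosed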
# MBD2 DNA inh = inhibitors of MBD2 binding to methylated DNA, primary screen, biochemical, TR-FRET, DNA-binding domain, human | MBD2 binding to methylated oligonucleotide | hit rate 0.31% among 370,000 | inhibition, % at 4.4 µM; in the data active = inhibition above about 13%
# Target sequence (Q9UBB5 whole entry, looked up, the tested form may be a part): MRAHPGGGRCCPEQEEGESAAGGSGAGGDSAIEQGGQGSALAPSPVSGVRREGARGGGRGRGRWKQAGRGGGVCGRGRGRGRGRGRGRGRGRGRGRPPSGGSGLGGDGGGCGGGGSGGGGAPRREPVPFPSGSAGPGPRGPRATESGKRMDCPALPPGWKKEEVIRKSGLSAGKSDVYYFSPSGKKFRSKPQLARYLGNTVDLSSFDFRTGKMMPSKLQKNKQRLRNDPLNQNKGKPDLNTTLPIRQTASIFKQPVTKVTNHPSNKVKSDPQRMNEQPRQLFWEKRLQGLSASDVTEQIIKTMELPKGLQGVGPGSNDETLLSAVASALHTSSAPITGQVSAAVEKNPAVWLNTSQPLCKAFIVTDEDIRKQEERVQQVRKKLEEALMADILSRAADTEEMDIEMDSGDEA
# PRMT1 inh = PRMT1 methyltransferase inhibitors, primary screen, biochemical, fluorescence polarization; Protein arginine N-methyltransferase 1 (Homo sapiens), Q99873; recombinant PRMT1, activity-based probe fluorescence polarization; inhibition, % at 2.79 µM; hit rate 1.3% among 370,000;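 active = inhibition above about 21% made by adding two undisclosed values, limit read from the data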
# UHRF1 MBD2 ctr = UHRF1 methylated DNA binding inhibitors, primary screen, counter-screen for MBD2 inhibitor project, biochemical, TR-FRET, human UHRF1, single concentration. E3 ubiquitin-protein ligase UHRF1 (Homo sapiens), Q96T88. hit rate 0.75% among 370,000. inhibition, % at 4.4 µM. UHRF1 binding to methylated oligo;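 note: UHRF1 SRA domain binding a hemimethylated CpG hairpin DNA probe; 0% = median of test compound wells and 100% = reference inhibitor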
# UHRF1 DNA bind = UHRF1 methylated DNA binding inhibitors, counter-screen for MBD2 inhibitor project, biochemical, TR-FRET, human UHRF1 | shares compounds with MBD2 DNA inh | UHRF1 binding to methylated oligonucleotide | inhibition, % at 4.4 µM | hit rate 25% among 1,000;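 note: UHRF1 SRA domain binding a labeled hemimethylated CpG hairpin DNA; 0% = vehicle only and 100% = reference inhibitor with vehicle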
# MBD2 confirm = inhibitors of MBD2 binding to methylated DNA, confirmation, biochemical, TR-FRET, DNA-binding domain, human. AID 720531, 2013. inhibition, % at 4.4 µM. shares compounds with MBD2 DNA inh. TR-FRET MBD2-DBD binding to methylated oligonucleotide. hit rate 26% among 1,000; in the data active = inhibition above about 14%
# * marks the source's active call; other numbers are inactive results; nt = no result given. Shown are actives, neighbours in structure and some others; about 4.1% of the full set was active somewhere. Cut-off read from the data, not from the text of the source, unless noted: active = inhibition above about 21%; inactive = the rest.
SMILES,rCAG RNA binder,LEDGF integ inh,ABHD5-PLIN5 inh,MBD2 DNA inh,PRMT1 inh,UHRF1 MBD2 ctr,UHRF1 DNA bind,MBD2 confirm
CN1C2=N[C@@H](c3ccc4ccccc4c3)CC(=O)N2/C(=C\c2ccccc2)[C@H]1c1ccccc1,nt,2,nt,14*,18,28*,20,12
COc1ccc(-c2nnc(SCC(=O)NN=Cc3c(O)ccc4ccccc34)n2-c2ccc(OC)cc2)cc1,19,-1,nt,-6,-5,-4,nt,nt
COCc1cc(N2CCNC[C@H]2C)ccc1N1C[C@@H](C)O[C@@H](C)C1,5,2,nt,-2,1,2,nt,nt
COC(=O)[C@@]1(C(C)C)N=C(c2cc(OC)c(OC)c(OC)c2)[C@]2(O1)C(=O)N(Cc1cn(Cc3ccccc3)nn1)c1ccc(F)cc12,9,-3,nt,14*,4,16,12,6
O=C(O)c1cccc2c1C(=O)c1ccccc1C2=O,0,-4,1,1,3,2,nt,nt
Cc1cc(C)c2nc3nc(C)c(C)cc3c(N)c2c1,17,-1,0,21*,1,26*,41*,38*
CCN(CC)C(=S)NC(=O)c1ccc(F)cc1,-3,2,8,27*,1,-1,3,4
Cc1cccc2cc(/C=N/NC(=O)c3ccccc3O)c(Cl)nc12,6,6,2,-4,-1,1,nt,nt
CCN(CC)CCOc1ccc2c(c1)C(=NO)c1cc(OCCN(CC)CC)ccc1-2,4,-2,1,41*,-2,54*,62*,47*
Cc1cc(/C=N/n2cnnc2)c(C)n1-c1ccc(Cl)cc1,-4,-7,-2,-1,5,-1,nt,nt
COC(=O)[C@]12C[C@H](CC(=O)NCC3CCCCC3)C(=O)N(Cc3ccc4c(c3)OCO4)C1=C[C@H](C(C)C)O[C@@H]2C1CC1,4,-3,nt,3,0,0,nt,nt
Cc1cnn(-c2cc(Oc3ccccc3)ncn2)c1,-1,0,-4,16*,-1,1,1,4
COC(=O)c1cccc(NC(=O)/C=C/c2ccc([N+](=O)[O-])cc2)c1,8,-2,-4,-5,-2,-6,nt,nt
CNC(=S)N(Cc1cc2cc(OC)c(OC)cc2[nH]c1=O)C1CCCC1,0,-2,-1,20*,3,2,11,3
O=C(N=Nc1c(O)n(Cc2ccccc2)c2ccccc12)c1ccc(O)cc1,16,3,3,41*,4,2,4,0
COc1ccccc1NC1=C(N2CCCCC2)C(=O)c2ccccc2C1=O,nt,nt,-31,nt,nt,nt,nt,nt
O=C1CN=C(Nc2ccccc2)N1Cc1cccs1,-3,2,1,35*,0,-1,3,2
COc1cc(NS(=O)(=O)c2ccc(NC(=O)COc3cccc(C)c3)cc2)nc(OC)n1,26,1,-3,4,6,4,nt,nt
Cc1cccc(C(=O)NC(=O)Nc2c(C)cc(C)nc2C)c1,-4,0,2,14*,0,24*,4,4
CCCCCCSc1ccc([C@H]2N[C@@](Cc3ccccc3)(C(=O)OC)[C@H]3C(=O)N(C)C(=O)[C@@H]23)cc1,0,8,-17,14*,9,20,7,2
O=C(N[C@@H](Cc1cccnc1)C(=O)N1CCC[C@H]1C(=O)NC1CCCC1)c1ccccc1,0,-1,nt,-2,-2,0,nt,nt
CCOc1ccc(N=Nc2c(C)noc2C)cc1,-2,3,-1,18*,2,26*,12,2
CCN1CCN(CC(O)COCC2COc3ccccc3O2)CC1 (centres undefined),-2,-1,-7,16*,7,16,6,0
Cc1cccc(N2C(=O)CC(Sc3nc(C)c4c(n3)CCCC4)C2=O)c1 (centres undefined),-1,0,6,14*,3,1,4,5
Cc1cccc(C)c1NC(=O)C1c2ccccc2OCC(=O)N1CC(F)(F)F (centres undefined),6,2,-12,3,-4,2,nt,nt
SMILES,rCAG RNA binder,LEDGF integ inh,ABHD5-PLIN5 inh,MBD2 DNA inh,PRMT1 inh,UHRF1 MBD2 ctr,UHRF1 DNA bind,MBD2 confirm
COc1ccc(C2C(C(C)=O)=C(O)C(=O)N2c2nc3ccccc3s2)cc1OC (centres undefined),25,-2,-23,1,-3,-1,nt,nt
COC(=O)C1=C(C(=O)OC)[C@@]2([C@H](Cc3ccc(C)cc3)Nc3ccccc3)C=C[C@@H]1O2,nt,-1,nt,3,0,-1,nt,nt
O=C(NCCc1c[nH]c2ccccc12)c1ccc(Br)o1,0,1,-6,16*,4,21*,8,5
COc1ccc2c3c([nH]c2c1)[C@]1(NCC3)C(=O)N(C)c2ccc(Cl)cc21,0,4,nt,-2,-7,7,nt,nt
CCOC(=O)[C@]12CCCCC/C=C\1N(Cc1ccc(OC)cc1)C(=O)[C@H]2CC(=O)NCC1CCCCC1,4,-3,nt,0,-1,4,nt,nt
COc1ccc(NC(=O)COC(=O)CC23CC4CC(CC(C4)C2)C3)c([N+](=O)[O-])c1,3,-5,0,46*,-1,4,3,3
Cc1ccc(CN2CCN(C(=O)C3CCCO3)CC2)cc1 (centres undefined),3,1,-1,-4,-2,0,nt,nt
COC(=O)C1CCN(C(c2cccs2)c2sc3nc(C)nn3c2O)CC1 (centres undefined),0,-2,-11,19*,-1,10,1,2
COc1ccc(-n2c(CSc3ccc(Cl)cc3)n[nH]c2=S)cc1,12,5,nt,0,9,0,nt,nt
COCCN(C(=O)COC(=O)c1cc2c(s1)CCC2)c1c(N)n(Cc2ccccc2)c(=O)[nH]c1=O,26,54*,9,65*,13,96*,100*,91*
CC1(C)CC1C(=O)Nc1ccc([N+](=O)[O-])cc1Br (centres undefined),2,-2,-1,-4,-3,-3,nt,nt
